Screening results: PubChem, several laboratories
In the library only some 2% were active in any assay of this set; here they are far more common.
NR1D1 modulator: modulators of Rev-erb alpha DNA binding, primary screen, biochemical, FITC-DNA, fluorescence polarization, uHTS. Nuclear receptor subfamily 1 group D member 1 (Homo sapiens), P20393. Rev-erbα–FITC-DNA binding, 90 min. activity, % at 10 µM. 0.79% of 370,000 active. AID 1259318, 2017;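 active = activity above about 14%, limit read from the data; passing the limit was not always enough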;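 note: 0% = DMSO wells with 35 nM protein and 100% = DMSO wells with 750 nM protein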
Target sequence (P20393 whole entry, looked up): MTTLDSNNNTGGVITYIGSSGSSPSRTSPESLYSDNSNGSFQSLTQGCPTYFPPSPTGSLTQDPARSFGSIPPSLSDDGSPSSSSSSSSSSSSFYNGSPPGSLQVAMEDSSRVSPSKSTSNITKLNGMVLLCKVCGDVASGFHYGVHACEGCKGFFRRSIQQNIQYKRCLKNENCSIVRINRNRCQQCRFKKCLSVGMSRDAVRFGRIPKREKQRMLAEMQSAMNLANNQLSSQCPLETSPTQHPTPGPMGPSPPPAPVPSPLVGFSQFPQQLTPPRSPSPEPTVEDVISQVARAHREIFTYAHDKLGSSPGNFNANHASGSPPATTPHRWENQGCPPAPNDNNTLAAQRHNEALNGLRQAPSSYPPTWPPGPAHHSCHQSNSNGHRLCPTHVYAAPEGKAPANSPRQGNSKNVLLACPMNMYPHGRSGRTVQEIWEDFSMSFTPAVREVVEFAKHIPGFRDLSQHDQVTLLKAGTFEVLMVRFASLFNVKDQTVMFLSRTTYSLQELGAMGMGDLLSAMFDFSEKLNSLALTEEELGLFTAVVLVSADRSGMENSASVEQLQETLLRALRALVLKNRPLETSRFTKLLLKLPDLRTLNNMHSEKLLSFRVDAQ
Exocytosis inh: LAMP-1 surface exposure blockers, TALL-104 cells – cell-based, flow cytometry, MLPCN library, primary screen. TALL-104 LAMP-1 surface exposure; cells stimulated with thapsigargin and PMA. AID 651702, 2012. 0.66% of 360,000 active. inhibition, % at 10 µM;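 active = inhibition above about 55%, limit read from the data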
PG9 binder: binders of HIV-1 gp120 antibody PG9, primary screen, biochemical, TR-FRET | HIV-1 gp120 / PG9 antibody interaction | TR-FRET gp120-PG9 antibody binding | inhibition, % at 6.7 µM | 0.43% of 360,000 active | AID 624416, 2012; in the data active = inhibition above about 8.5%
ABCB6 inh 2: ABCB6 transporter inhibitors, primary screen, K562-ABCB6 cells, flow cytometry, MLPCN library | fluorescence ratio to DMSO, % at 10 µM | K562-ABCB6 porphyrin accumulation, 1 h; hits give low values | 0.19% of 360,000 active | ATP-binding cassette sub-family B member 6 (Homo sapiens), Q9NP58;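 active = fluorescence ratio to DMSO below 75%, the collection mean minus 3 SD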;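 note: signal is porphyrin accumulated inside mitochondria; 100% equals median channel fluorescence of DMSO control wells; lower ratio means ABCB6 inhibition with less porphyrin fluorescence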
VLA-4 inh: inhibition in human VLA-4 binding assay, primary screen, VLA-4 allosteric modulator project, MLPCN library, flow cytometry, VLA-4 expressing cells; Integrin alpha-4 (Homo sapiens), P13612; ligand binding flow cytometry; inhibition, % (about 7 µM as worked out from the volumes in the protocol); 0.2% of 330,000 active; in the data active = inhibition above about 50%
Rev-erbA confirm: modulators of Rev-erb alpha DNA binding, confirmation, biochemical, FITC-DNA, fluorescence polarization, single point. shares compounds with NR1D1 modulator. 90 min. activation, % at 25 µM. 61% of 3,000 active. AID 1259319, 2017;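 active = activation at or above a set limit, or at least 3 SD above the negative control mean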;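 note: 0% = 35 nM protein with DMSO and 100% = 750 nM protein high control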
RORg DNA counter: modulation of RORgamma DNA binding, dose response, counter-screen for Rev-erb alpha modulator project, biochemical, fluorescence polarization, FITC-DNA; shares compounds with NR1D1 modulator; purified RORgamma protein-FITC-DNA binding; IC50, µM; 8% of 910 active; AID 1259320, 2017;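 active = Compounds whose fitted half-maximal concentration for disrupting protein-DNA binding is below 10 micromolar; the record names Rev-erb in its text, so the target is in doubt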
The depositor's hits bear a star; i = inactive; / = no result given.

SMILES	NR1D1 modulator	Exocytosis inh	PG9 binder	ABCB6 inh 2	VLA-4 inh	Rev-erbA confirm	others
CN1C(=O)c2cccc(NCCCN3C(=O)c4ccccc4C3=O)c2C1=O	46*	-3	-1	98	9	19*
COc1cccc(NC(=O)CSc2nc3ccccc3c3nc4ccccc4n23)c1	54*	-10	0	94	1	-6
CN(C)c1ccc2nc3c(=O)[nH]c(=O)nc-3n(CC(O)C(O)C(O)CO)c2c1 (configuration not stated)	33*	-4	-14	153	-9	37*	RORg DNA counter=i
Cc1ccccc1NC(=O)Nc1ccc2c(c1)C(=O)N(C)[C@H]1CC[C@H](CC(=O)NCC3CC3)O[C@@H]1CO2	30*	/	/	/	/	14*
C=CCn1cc(/C=C/c2cc[n+](C)cc2)c2ccccc21	168*	-2	-9	766	i	143*	RORg DNA counter=>40
Cc1ccc(-n2c(SCC(=O)Nc3cccc(S(=O)(=O)NC4=NCCCCC4)c3)nc3ccccc3c2=O)cc1	80*	-6	-3	102	8	42*	RORg DNA counter=>40
COC(=O)C1CN(Cc2ccc(F)cc2)CCS(=O)(=O)N1Cc1ccc(C(F)(F)F)cc1 (configuration not stated)	-3	/	/	/	/	/
CC(C)CC(=O)Nc1cccc(-c2nc3ccccc3o2)c1	33*	-1	3	92	35	26*
COc1ccc(C(=O)Nc2cccc(-c3cnc4ccccc4n3)c2)cc1	26*	-5	-1	106	-1	13
CCOC(=O)c1sc(NC(=O)CSc2nc(C)cc(C)c2C#N)c(C#N)c1C	24*	2	0	94	5	14
Nc1cccc(C(=O)OCC(=O)Nc2cccc3c2C(=O)c2ccccc2C3=O)c1	-13	0	2	101	3	/
CC(=O)CSc1nc(N)c(C#N)c(-c2cccs2)c1C#N	5	0	0	98	16	/
O=[N+]([O-])c1cc(-c2cnc3ccccc3n2)ccc1Cl	93*	-2	-2	102	0	68*	RORg DNA counter=>40
Cc1cccc(N2C(=O)c3cccc4cccc(c34)C2=O)c1	-2	-11	2	101	9	/
CC(C)C[C@H](NC1(C(=O)NCCc2c[nH]c3ccccc23)CCN(C)CC1)C(=O)NCCCc1ccccc1	-1	/	/	/	/	/
CC(C)[C@H](NC(=O)OCc1ccccc1)C(=O)N[C@@H](Cc1ccccc1)C1(O)CN(C)C(C(=O)NCc2ccccn2)CO1 (some centres not stated)	-4	/	/	/	/	/
COc1ccc2c(C)cc(SCC(=O)Nc3ccc(Cl)cn3)nc2c1	55*	-1	-2	98	16	16
CC1(Cc2cccc(F)c2)C(=O)Nc2ccc(OC(F)(F)F)cc21 (configuration not stated)	16*	-8	0	97	/	15*
O[C@H](COc1ccc(F)cc1)CN1CCC(C(O)(c2ccccc2)c2ccccc2)CC1	3	/	/	/	/	/
Fc1ccc(CN2CCN(c3ncc(Cc4ccccc4)cn3)CC2)c(Cl)c1	-4	/	0	/	/	/
Cc1ccc(C(=O)CSC2=C(C#N)C(c3ccco3)C3=C(CCCC3=O)N2)cc1 (configuration not stated)	1	-3	-1	105	-15	/
O=C(CSc1nc2ccccc2c(=O)n1-c1ccc(F)cc1)Nc1ccc(Cl)c(S(=O)(=O)N2CCOCC2)c1	63*	7	0	98	4	33*	RORg DNA counter=>40
Cc1ccc(C2CC(c3ccco3)n3ncnc3N2)cc1 (configuration not stated)	5	-2	0	98	-11	/
Cc1[nH]n(-c2ccccc2)c(=O)c1C=Nc1ccc2[nH]c(=O)[nH]c2c1	9	-1	-2	100	-8	/
Cc1cc(C)cc(N2CC(O)=C(c3nc4ccccc4c(=O)[nH]3)C2=N)c1	21*	-1	6	97	15	33*	RORg DNA counter=>40
SMILES	NR1D1 modulator	Exocytosis inh	PG9 binder	ABCB6 inh 2	VLA-4 inh	Rev-erbA confirm	others
O=C(CCS(=O)(=O)c1ccccc1)Nc1nc2ccc(F)cc2s1	6	8	1	99	19	/
Cc1cccc(N2C(=O)c3cccc4c(N)ccc(c34)C2=O)c1	245*	-4	-7	102	-9	199*	RORg DNA counter=i
CCc1nnc(NC(=O)CSc2nc3cc4c(cc3cc2CC)OCCO4)s1	90*	-8	2	95	-8	36*	RORg DNA counter=>40
CCn1c(=O)c(CCC(=O)NCC2CCCO2)c(C)c2c(C)nn(-c3ccc(C)cc3)c21 (configuration not stated)	20*	-1	4	93	-2	2
COCCNc1nc(NCc2ccccc2)nc2ccsc12	5	-2	2	89	/	/
Cc1cccc(NC(=O)CNC(=O)[C@@H](Cc2ccccc2)NC(=O)[C@H]2O[C@@H](n3ccc(=O)[nH]c3=O)[C@H](O)[C@@H]2O)c1C	0	/	0	/	/	/
NS(=O)(=O)c1ccc(CNC(=O)Cc2ccccc2F)cc1	3	-1	1	102	2	/
Cc1ccc(NC(=O)c2sc3nc(N4CCOCC4)c4c(c3c2N)CCCC4)cc1	-7	10	1	97	/	/
O=S(=O)(c1ccc2nc(N3CCN(c4ccccc4F)CC3)ccc2c1)N1CCCCC1	41*	-2	0	95	2	31*	RORg DNA counter=>40
Cc1ccc(C)c(-n2c(-c3ccc(Br)cc3)csc2=NC(=O)c2ccccc2F)c1	38*	41	4	100	-8	49*	RORg DNA counter=>40
O=C(Nc1ccc2c(c1)OCO2)c1nn(-c2ccccc2)c(=O)c2ccccc12	-2	-2	-2	102	-12	/
COCc1cc(N2CCNC[C@@H]2C)ccc1N1C[C@@H](C)O[C@@H](C)C1	-7	/	0	/	/	/
CC(=O)N(C(C)=O)c1ccc2nc(C)[nH]c(=O)c2c1	-1	0	0	103	8	/
Cc1ccc(C)c(NC(=O)CSc2nc(C)cc(C)c2C#N)c1	38*	-1	5	98	-1	25*
COc1cc(/C=C2\SC(=Nc3ccccc3)N(Cc3ccco3)C2=O)ccc1OC(C)C(=O)O (configuration not stated)	-1	-1	-2	101	-15	/
CCOc1cc(CCNC(=O)c2cc(-c3ccccc3)c(N3CCOCC3)s2)ccc1OC	3	/	/	/	/	/
Cc1n[nH]c(C)c1S(=O)(=O)NCCc1ccccc1F	-3	/	/	/	/	/
O=S1(=O)c2ccc(N3CC[C@H](O)C3)cc2O[C@@H]2CCN1C2	1	/	/	/	/	/
CC1C(=O)C(C)C(c2cc(Br)ccc2O)NC1c1cc(Br)ccc1O (configuration not stated)	1	-1	-3	99	/	/
